The text below walks through data of PubChem BioAssay.

Results filed as inconclusive are left out. Activity calls are given as the source filed them.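 How the source made its calls, unless noted: active means aptamer binding inhibition above 30%, about 3 SD of noise from non-fluorescent compounds; inactive means inhibition at or below 30%.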

The term inhibition denotes the drop in the measured response relative to a control, in per cent.

A short description of experiment [1]: yeast TOR pathway RPL19A-GFP modulators, primary screen, cell-based, S. cerevisiae, multiplex flow cytometry (AID 1862; in the data active means percent of DMSO control GFP below about 86%;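 further: lower values mimic rapamycin by blocking the RPL19A rise seen in DMSO cells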). The following applies: S. cerevisiae RPL19A-GFP strain, flow cytometry fluorescence, 3 h; at 10 µM; stronger effect = lower value.
Experiment [2] can be described thus: modulators of MEP2-GFP levels in yeast, primary screen, S. cerevisiae, multiplex flow cytometry (AID 1867;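 active means GFP response, as percent of the DMSO control, above the screen-wide mean plus 3 SD, about 139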;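 further: median GFP channel fluorescence of barcode-gated MEP2-GFP cells measured by flow cytometry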). The conditions noted are these: S. cerevisiae MEP2-GFP strain, 3 h, at 10 µM, stronger effect = higher value, 100% means same as DMSO wells.
The nature of experiment [3]: modulators of CIT2-GFP expression in yeast, primary screen, S. cerevisiae, GFP fusion, multiplex flow cytometry (AID 1870;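 active means percent response above a set limit, the screen-wide mean plus 3 SD, cut at about 130% in these data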;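 further: barcoded CIT2-GFP strain pooled with four other GFP strains with rapamycin as positive control; median GFP fluorescence per well over plate mean of DMSO wells so 100% = DMSO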). The conditions noted are these: 3 h, at 10 µM, stronger effect = higher value.
The nature of experiment [4]: modulators of LAP4-GFP expression in yeast, primary screen, S. cerevisiae, multiplex flow cytometry (AID 1873;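 active means GFP signal, as percent of the solvent control, above the screen mean plus 3 SD, about 149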). The following applies: 3 h, at 10 µM, stronger effect = higher value.
Experiment [5] in a line: modulators of AGP1-GFP expression in yeast TOR pathway, primary screen, cell-based, multiplex flow cytometry, S. cerevisiae (AID 1887;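 active means GFP signal above the screen-wide mean plus 3 SD, that is over about 124.5% of the solvent control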;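 further: AGP1-GFP fusion strain of S. cerevisiae within a five-strain barcoded multiplex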). The following applies: 3 h, at 10 µM, stronger effect = higher value. For orientation: In flow cytometry, cells or beads pass a laser one at a time.
A short description of experiment [6]: inhibitors of CD8+ T cell-vesicle binding, pilot screen, LFA-1/ICAM-1 modulator project, MLPCN validation set, flow cytometry (AID 2523;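 active means response below a set limit, under 55% cells CD8-positive and vesicle-bound, and CD8 cells' 90th-percentile brightness under 279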;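 on vesicle binding response: mean PE anti-B7-1 fluorescence of CD8+ cells relative to row control; 100% = QL9-loaded vesicles with DMSO vehicle in the same plate row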). The following applies: 2C mouse CD8+ T cells, at 7 µM, stronger effect = lower value; double positive events: measured here: CD8+/vesicle+ event percentage.
The target of experiment [7] is Integrin beta-1 (Homo sapiens) + Integrin alpha-4 (Homo sapiens) (UniProt P13612+P05556). Put plainly: inhibition of HUTS-21 binding to VLA-4, pilot screen, VLA-4 allosteric modulator project, U937 cells, HUTS-21 mAb, flow cytometry, validation set (AID 2674;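 active means inhibition above 50%, about 3 SD of the validation set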;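 further: antibody binding induced by the VLA-4 ligand LDV present at three times its Kd; 0% = LDV ligand with antibody and no compound and 100% = antibody without LDV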). The conditions noted are these: HUTS-21 LIBS mAb binding, at 6.7 µM, stronger effect = higher value, binding induced by LDV ligand.
Chain of Integrin beta-1 (Homo sapiens) + Integrin alpha-4 (Homo sapiens) (P05556 whole entry, looked up): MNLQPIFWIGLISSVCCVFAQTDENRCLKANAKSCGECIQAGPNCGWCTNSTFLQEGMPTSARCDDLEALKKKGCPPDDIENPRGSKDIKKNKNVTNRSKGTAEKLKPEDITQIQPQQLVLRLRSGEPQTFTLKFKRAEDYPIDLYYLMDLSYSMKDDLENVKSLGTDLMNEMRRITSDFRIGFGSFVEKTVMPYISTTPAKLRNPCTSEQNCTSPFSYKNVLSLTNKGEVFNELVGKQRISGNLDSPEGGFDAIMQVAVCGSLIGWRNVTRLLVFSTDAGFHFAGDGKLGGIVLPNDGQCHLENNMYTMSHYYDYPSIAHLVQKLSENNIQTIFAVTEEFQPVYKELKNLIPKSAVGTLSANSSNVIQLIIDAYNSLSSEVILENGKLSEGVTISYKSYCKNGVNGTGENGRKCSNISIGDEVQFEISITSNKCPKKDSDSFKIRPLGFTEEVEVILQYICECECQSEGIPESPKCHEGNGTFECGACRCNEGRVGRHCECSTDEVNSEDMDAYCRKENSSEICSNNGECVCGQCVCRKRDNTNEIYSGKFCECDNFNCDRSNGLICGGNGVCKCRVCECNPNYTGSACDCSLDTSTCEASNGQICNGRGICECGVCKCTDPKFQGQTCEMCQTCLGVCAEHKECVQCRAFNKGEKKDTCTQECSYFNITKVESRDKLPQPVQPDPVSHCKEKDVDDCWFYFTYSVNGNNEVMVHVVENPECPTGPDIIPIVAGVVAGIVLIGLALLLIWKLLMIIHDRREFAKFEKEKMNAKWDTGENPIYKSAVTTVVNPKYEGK
Chain of Integrin beta-1 (Homo sapiens) + Integrin alpha-4 (Homo sapiens) (P13612 whole entry, looked up): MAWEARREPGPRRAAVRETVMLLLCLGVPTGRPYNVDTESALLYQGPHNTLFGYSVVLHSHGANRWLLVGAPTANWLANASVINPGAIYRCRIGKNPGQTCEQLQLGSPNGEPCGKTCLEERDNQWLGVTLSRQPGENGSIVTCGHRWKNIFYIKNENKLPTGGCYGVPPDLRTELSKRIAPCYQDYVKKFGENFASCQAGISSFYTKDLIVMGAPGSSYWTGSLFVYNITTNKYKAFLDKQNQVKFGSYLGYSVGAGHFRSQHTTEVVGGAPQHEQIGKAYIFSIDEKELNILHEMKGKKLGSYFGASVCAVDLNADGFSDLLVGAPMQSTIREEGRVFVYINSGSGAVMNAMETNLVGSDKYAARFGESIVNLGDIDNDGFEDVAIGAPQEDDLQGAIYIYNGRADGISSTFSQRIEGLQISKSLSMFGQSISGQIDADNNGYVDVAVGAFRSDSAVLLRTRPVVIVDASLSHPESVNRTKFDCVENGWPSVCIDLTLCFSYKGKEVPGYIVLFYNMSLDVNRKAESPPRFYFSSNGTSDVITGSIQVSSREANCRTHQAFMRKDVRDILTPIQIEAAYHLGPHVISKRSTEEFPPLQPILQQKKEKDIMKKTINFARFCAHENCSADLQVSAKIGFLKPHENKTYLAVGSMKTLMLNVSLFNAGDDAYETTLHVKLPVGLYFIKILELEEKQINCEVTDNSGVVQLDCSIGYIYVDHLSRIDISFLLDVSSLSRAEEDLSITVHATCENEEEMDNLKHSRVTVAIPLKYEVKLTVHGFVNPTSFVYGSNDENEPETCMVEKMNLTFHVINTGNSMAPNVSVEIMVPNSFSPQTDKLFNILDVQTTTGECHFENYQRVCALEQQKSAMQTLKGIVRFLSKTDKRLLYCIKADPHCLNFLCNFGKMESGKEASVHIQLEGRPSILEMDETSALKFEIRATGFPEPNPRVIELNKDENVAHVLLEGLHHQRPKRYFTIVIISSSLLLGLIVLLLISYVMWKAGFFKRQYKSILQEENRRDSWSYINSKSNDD

Experiment [8] is described as follows: superoxide lowering in aged yeast cells, pilot screen, validation compound set (AID 2706;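 active means superoxide response below 65% of plate, a cut near 3 SD across the whole screen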;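 further: yeast exposed to compound for one week at 30 degrees C before staining; 100% = mean of all compound wells on the same plate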). The following applies: S. cerevisiae aging, superoxide DHE fluorescence; at 10 µM; stronger effect = lower value.
For experiment [9], the target named is Beta-adrenergic receptor kinase 1 (Homo sapiens) (UniProt P25098). Put plainly: GRK2 binders displacing RNA aptamer, biochemical, validation, human GRK2, bead flow cytometry (AID 488806). The following applies: bead-bound GRK2, FAM-aptamer displacement, at 10 µM, stronger effect = higher value.
Chain of Beta-adrenergic receptor kinase 1 (Homo sapiens) (P25098 whole entry, looked up): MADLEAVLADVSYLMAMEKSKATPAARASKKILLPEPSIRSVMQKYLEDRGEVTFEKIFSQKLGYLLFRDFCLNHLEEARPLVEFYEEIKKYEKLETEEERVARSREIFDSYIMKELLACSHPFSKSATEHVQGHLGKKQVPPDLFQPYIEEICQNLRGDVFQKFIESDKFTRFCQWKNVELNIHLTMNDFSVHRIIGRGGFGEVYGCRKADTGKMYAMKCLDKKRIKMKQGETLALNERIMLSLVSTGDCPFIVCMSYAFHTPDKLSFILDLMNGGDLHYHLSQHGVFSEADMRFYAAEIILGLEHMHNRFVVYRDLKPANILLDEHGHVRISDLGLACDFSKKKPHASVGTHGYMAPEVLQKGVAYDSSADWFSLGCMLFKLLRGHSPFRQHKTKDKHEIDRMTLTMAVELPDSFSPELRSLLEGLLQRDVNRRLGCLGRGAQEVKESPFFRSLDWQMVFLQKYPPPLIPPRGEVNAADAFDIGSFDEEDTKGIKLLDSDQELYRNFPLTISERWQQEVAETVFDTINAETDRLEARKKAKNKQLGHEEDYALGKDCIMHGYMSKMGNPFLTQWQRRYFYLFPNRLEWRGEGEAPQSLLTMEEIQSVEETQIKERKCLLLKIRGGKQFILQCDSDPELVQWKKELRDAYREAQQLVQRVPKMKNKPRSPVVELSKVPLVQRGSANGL
The target in experiment [10] is Beta-2 adrenergic receptor (Homo sapiens) (UniProt P07550). The experiment is described as follows: beta2AR agonists driving receptor internalization, pilot screen, cell-based, FAP fluorogen, flow cytometry, validation set (AID 504459;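 active means percent response above 42, roughly 3 SD of non-fluorescent test compounds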;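 further: agonist-driven loss of surface beta2AR via internalization measured by FAP dye flow cytometry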). The conditions noted are these: Am2.2-beta2AR cells, FAP surface receptor flow cytometry; at 10 µM; stronger effect = higher value.
Chain of Beta-2 adrenergic receptor (Homo sapiens) (P07550 whole entry, looked up): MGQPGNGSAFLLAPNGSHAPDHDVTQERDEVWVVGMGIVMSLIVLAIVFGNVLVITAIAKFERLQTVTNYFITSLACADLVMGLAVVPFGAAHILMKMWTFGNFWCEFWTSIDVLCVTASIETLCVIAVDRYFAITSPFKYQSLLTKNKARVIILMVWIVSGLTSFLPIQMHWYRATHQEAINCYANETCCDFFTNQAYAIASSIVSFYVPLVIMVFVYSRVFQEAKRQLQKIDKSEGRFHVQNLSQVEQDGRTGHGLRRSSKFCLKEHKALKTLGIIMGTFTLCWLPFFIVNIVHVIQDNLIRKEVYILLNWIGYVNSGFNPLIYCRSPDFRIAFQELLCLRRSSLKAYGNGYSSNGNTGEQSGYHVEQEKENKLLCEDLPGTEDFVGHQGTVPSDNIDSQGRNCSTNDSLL
In experiment [11] the target is AP-2 complex subunit beta (Homo sapiens) (UniProt P63010). The experiment is described as follows: inhibitors of arrestin peptide binding to AP2, pilot screen, biochemical, validation set, GST-AP2 beads, flow cytometry (AID 504541;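 active means inhibition above 54%, about 3 SD of non-fluorescent compounds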;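 further: AP2 carries R879A mutation and is captured from E. coli lysate; bead-bound FITC arrestin peptide fluorescence measuring arrestin peptide binding to AP2; 0% = DMSO wells and 100% = excess unlabeled arrestin peptide control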). The conditions noted are these: FITC arrestin peptide, at 10 µM, stronger effect = higher value, AP2 beta2 appendage fragment, R879A mutant.
Chain of AP-2 complex subunit beta (Homo sapiens) (P63010 whole entry, looked up, the tested form may be a part, one chain of several): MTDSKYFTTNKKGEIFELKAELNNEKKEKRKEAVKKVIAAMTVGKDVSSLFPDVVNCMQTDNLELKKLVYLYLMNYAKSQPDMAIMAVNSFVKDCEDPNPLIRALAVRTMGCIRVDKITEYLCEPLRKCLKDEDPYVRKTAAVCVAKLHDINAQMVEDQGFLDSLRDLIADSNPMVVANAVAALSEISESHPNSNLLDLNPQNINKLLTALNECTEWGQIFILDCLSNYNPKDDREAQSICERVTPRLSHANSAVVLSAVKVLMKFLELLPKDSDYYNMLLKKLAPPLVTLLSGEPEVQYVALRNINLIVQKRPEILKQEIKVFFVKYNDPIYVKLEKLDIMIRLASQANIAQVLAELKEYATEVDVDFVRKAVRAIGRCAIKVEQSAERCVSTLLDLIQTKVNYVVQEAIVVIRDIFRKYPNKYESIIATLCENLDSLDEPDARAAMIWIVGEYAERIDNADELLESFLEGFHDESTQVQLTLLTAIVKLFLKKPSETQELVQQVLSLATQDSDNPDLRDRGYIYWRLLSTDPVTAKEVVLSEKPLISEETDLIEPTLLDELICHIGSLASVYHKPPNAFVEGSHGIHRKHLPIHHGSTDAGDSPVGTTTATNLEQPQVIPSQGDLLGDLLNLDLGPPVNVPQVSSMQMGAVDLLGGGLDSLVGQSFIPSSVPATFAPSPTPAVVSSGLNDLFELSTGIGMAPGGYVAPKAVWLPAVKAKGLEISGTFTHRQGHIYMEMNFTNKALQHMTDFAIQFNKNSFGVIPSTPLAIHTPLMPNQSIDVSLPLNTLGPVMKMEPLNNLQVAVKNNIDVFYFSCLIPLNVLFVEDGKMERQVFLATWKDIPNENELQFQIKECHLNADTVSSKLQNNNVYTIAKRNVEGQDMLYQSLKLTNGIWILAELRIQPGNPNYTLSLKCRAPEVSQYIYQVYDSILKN
Experiment [12] is described as follows: yeast V-ATPase proton transport modulators, S. cerevisiae, pHLuorin, HTS validation (AID 504600; in the data active means response above about 15%;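 further: plate controls were DMSO for no effect and reference compound for full effect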). The following applies: S. cerevisiae pHLuorin cytosolic pH, at 10 µM, stronger effect = higher value.
In experiment [13] the test system is anti-desmoglein-3 scFv antibody binding to human DSG3. The experiment is described as follows: inhibitors of anti-DSG3 scFv binding to DSG3, pilot screen, biochemical, validation compound set, bead-based, flow cytometry (AID 588368;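 active means binding below the plate cutoff, the plate median minus 3 SD, with a reading above zero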;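 further: signal is the median channel fluorescence of bead-bound GFP antibody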). The conditions noted are these: Protein G beads, DSG3-Fc, scFv-GFP binding, at 10 µM, stronger effect = lower value.
The nature of experiment [14]: inhibitors of fungal efflux pumps CDR1, CDR2, MDR1, pilot screen, validation compound set, multiplex, phenotypic (AID 588506;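 active means efflux inhibition above 0.42, the validation set average plus 4 SD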;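 further: Nile Red retained in cells so higher fluorescence means more efflux inhibition; 0 = negative control wells and 1 = enniatin B 25 µM full block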). The following applies: S. cerevisiae pump-expressing triplex, Nile Red efflux flow cytometry; at 10 µM; stronger effect = higher value; the pumps come from Candida albicans.
The target in experiment [15] is ATP-binding cassette sub-family B member 6 (Homo sapiens) (UniProt Q9NP58). The experiment is described as follows: ABCB6 transporter inhibitors, pilot screen, K562-ABCB6 cells, flow cytometry, validation set (AID 588550;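 active means inhibition above the screen-wide mean plus 3 SD, about 51%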;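 further: 0% = DMSO wells and 100% = benzethonium chloride 70 µM positive control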). The following applies: K562-ABCB6 porphyrin accumulation, 1 h, at 10 µM, stronger effect = higher value.
Chain of ATP-binding cassette sub-family B member 6 (Homo sapiens) (Q9NP58 whole entry, looked up): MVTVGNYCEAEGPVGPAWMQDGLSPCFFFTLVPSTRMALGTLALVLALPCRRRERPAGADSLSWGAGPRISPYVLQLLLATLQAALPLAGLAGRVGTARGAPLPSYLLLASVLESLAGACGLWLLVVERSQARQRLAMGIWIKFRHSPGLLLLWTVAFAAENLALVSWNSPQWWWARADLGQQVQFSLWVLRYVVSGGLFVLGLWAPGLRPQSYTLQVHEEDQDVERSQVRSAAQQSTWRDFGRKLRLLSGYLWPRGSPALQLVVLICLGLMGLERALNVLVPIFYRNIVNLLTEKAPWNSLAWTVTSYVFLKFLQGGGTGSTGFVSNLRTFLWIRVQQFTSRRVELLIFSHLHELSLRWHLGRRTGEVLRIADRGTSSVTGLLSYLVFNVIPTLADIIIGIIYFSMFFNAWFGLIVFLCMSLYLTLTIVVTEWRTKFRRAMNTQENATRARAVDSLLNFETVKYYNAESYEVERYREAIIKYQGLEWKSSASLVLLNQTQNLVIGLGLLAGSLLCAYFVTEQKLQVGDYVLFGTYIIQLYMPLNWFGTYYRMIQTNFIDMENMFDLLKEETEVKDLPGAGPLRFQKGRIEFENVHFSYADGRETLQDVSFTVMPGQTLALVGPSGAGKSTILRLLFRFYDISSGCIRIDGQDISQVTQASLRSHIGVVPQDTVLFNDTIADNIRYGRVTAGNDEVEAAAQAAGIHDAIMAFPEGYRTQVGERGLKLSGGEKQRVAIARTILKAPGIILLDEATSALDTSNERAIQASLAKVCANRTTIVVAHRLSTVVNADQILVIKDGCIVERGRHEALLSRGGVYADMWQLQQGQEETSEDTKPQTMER
The nature of experiment [16]: promoters of myeloid differentiation in arrested cells, primary screen, cell-based, GFP/MAC1 double positive, flow cytometry, validation set (AID 588685;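 active means differentiation response of at least 50%, scaled between solvent and reference control, from cells with both markers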;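 further: compound exposure lasts four days before antibody staining and flow analysis; 0% = DMSO wells and 100% = 5 µM fulvestrant positive control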). The following applies: ER-HoxA9 marrow cells, stronger effect = higher value, normalized: vehicle 0, fulvestrant 100.

Regarding `Cc1ccccc1-c1nn(-c2ccc(F)cc2F)cc1CNCCN(C)C`, the percent of DMSO control GFP in [1] is 106% (inactive). Besides, the GFP response vs DMSO in experiment [2] was 103% (inactive); in [4] it was 98.6% (inactive). Further, in experiment [3], the percent response of DMSO control was 116% (inactive). In experiment [5], the GFP response, % of DMSO is 102% (inactive). In experiment [6], this compound had a double positive events of 62%. Moreover, in [6], the vesicle binding response is 51.7% (inactive). The inhibition is 13% (inactive) in experiment [7], -6% (inactive) in [11] and -15% (inactive) in [15]. The superoxide response (% of plate) in experiment [8] is 90.2% (inactive). For the same compound, the aptamer binding inhibition in experiment [9] was -11% (inactive). Also, the figures for the response in [10] and in experiment [12] were -7.22% (inactive) and 3.34% (inactive), respectively. For the same compound, the binding (% of control) in [13] is 103% (inactive). Also, the efflux inhibition (fraction of control) in [14] is -0.07 (inactive). In addition, in experiment [16], the differentiation response was -5.62% (inactive).

As for `CCc1cc2c(=O)c(-c3nc(C)cs3)coc2cc1OC(C)C(=O)NCCO` (stereo not given), the percent of DMSO control GFP in experiment [1] is 90.2% (inactive). Besides, the GFP response vs DMSO in experiment [2] is 129% (inactive); in [4], 86.4% (inactive). In addition, the percent response of DMSO control in experiment [3] is 107% (inactive). In [5], the GFP response, % of DMSO is 92.4% (inactive). Also, the double positive events in experiment [6] stood at 62.3%. The vesicle binding response in experiment [6] was 143% (inactive). The inhibition in experiment [7] was 9.37% (inactive); in [11], -0.76% (inactive); in experiment [15], 10% (inactive). For the same compound, the superoxide response (% of plate) in experiment [8] was 95.6% (inactive). Also, in [9], the aptamer binding inhibition was 3% (inactive). The response in [10] was 8.19% (inactive); in experiment [12] it was -0.12% (inactive). In addition, the binding (% of control) in experiment [13] was 101% (inactive). Besides, the efflux inhibition (fraction of control) in experiment [14] is -0.2 (inactive). For the same compound, the differentiation response in [16] is -4.09% (inactive).

As to `CSCCC(NC(=O)/C(=C/c1ccc2c(c1)OCO2)NC(=O)c1cccc([N+](=O)[O-])c1)C(=O)O` (stereo not given), the percent of DMSO control GFP in [1] was 93.7% (inactive). The GFP response vs DMSO was 123% (inactive) in [2] and 86.4% (inactive) in experiment [4]. For the same compound, in experiment [3], the percent response of DMSO control was 101% (inactive). The GFP response, % of DMSO in experiment [5] is 91.9% (inactive). Moreover, in experiment [6], the double positive events came out at 63.7%. In addition, the vesicle binding response in experiment [6] is 169% (inactive). Further, the figures for the inhibition in experiment [7], in [11] and in experiment [15] were 4.52% (inactive), -5.32% (inactive) and 14% (inactive), respectively. The superoxide response (% of plate) in experiment [8] is 93.4% (inactive). Besides, the aptamer binding inhibition in experiment [9] was 4% (inactive). Besides, the results for the response in [10] and in experiment [12] were 0.64% (inactive) and 0.74% (inactive), respectively. For the same compound, in experiment [13], the binding (% of control) was 105% (inactive). Moreover, the efflux inhibition (fraction of control) in [14] was -0.31 (inactive). Moreover, in experiment [16], the differentiation response was -6.55% (inactive).

Regarding `C=C(C)Cn1c(NCCOC)nc2c1c(=O)[nH]c(=O)n2C`, the percent of DMSO control GFP in [1] is 103% (inactive). The GFP response vs DMSO in [2] was 112% (inactive); in [4], 96.6% (inactive). For the same compound, in experiment [3], the percent response of DMSO control is 104% (inactive). In addition, the GFP response, % of DMSO in experiment [5] was 98.8% (inactive). The compound also registered a double positive events in [6] of 64.5%. Besides, the vesicle binding response in [6] was 327% (inactive). Moreover, the inhibition in experiment [7] is -5.64% (inactive); in experiment [11] it was -1.55% (inactive); in [15], -4% (inactive). In addition, the superoxide response (% of plate) in [8] was 98.4% (inactive). Also, the aptamer binding inhibition in experiment [9] is 3% (inactive). The figures for the response in experiment [10] and in experiment [12] were 3.03% (inactive) and -1.65% (inactive), respectively. Also, the binding (% of control) in experiment [13] was 99.8% (inactive). In addition, the efflux inhibition (fraction of control) in experiment [14] was -0.07 (inactive). The differentiation response in experiment [16] is 0.24% (inactive).

On to `Nc1ccn([C@@H]2O[C@H](CO)[C@@H](O)[C@@H]2O)c(=O)n1`, for which, in [1], the percent of DMSO control GFP is 101% (inactive). For the same compound, the GFP response vs DMSO in experiment [2] is 106% (inactive); in experiment [4], 114% (inactive). Moreover, in experiment [3], the percent response of DMSO control was 109% (inactive). The GFP response, % of DMSO in experiment [5] is 111% (inactive). In experiment [6], this compound registered a double positive events of 64.5%. Moreover, the vesicle binding response in [6] was 201% (inactive). Besides, the inhibition in experiment [7] is 8.29% (inactive); in [11], 10.5% (inactive); in experiment [15], -10% (inactive). Moreover, the superoxide response (% of plate) in experiment [8] was 108% (inactive). Also, the aptamer binding inhibition in experiment [9] is 0% (inactive). For the same compound, the figures for the response in experiment [10] and in experiment [12] were -9.36% (inactive) and -2.75% (inactive), respectively. The binding (% of control) in experiment [13] was 99.4% (inactive). The efflux inhibition (fraction of control) in experiment [14] was -0.08 (inactive). In [16], the differentiation response was -11.9% (inactive).
